Assay [1] can be described thus: compounds binding Alexa647 anti-His antibody – biochemical, small-molecule microarray, 635 nm fluorescence, artefact control for SMM control protein annotation, primary screen (AID 1128).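 Note: score merges feature fluorescence with signal-to-noise for each printed compound spot.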 As to conditions: higher = more signal.
The subject of assay [2] is Human papillomavirus type 1a E7 protein (residues 1-88). The assay can be described thus: HPV1a E7 small-molecule binders, primary screen, biochemical, small-molecule microarray, residues 1-88, 635 nm (AID 1129). To be noted: small-molecule microarray binding, fluorescence 635 nm; higher = more signal.
Assay [3] addresses Focal adhesion kinase 1 (Homo sapiens) (UniProt Q05397). The assay can be described thus: PTK2 protein binding on printed compound slides – biochemical, small-molecule microarray, 635/667 nm fluorescence, BSA, DTT, primary screen (AID 1130).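 Note: composite of spot emission at 667 nm and signal to noise over triplicate slides.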 To be noted: 635 nm fluorescence, higher = more signal.
Assay [4] relates to Fibrinogen (Alexa647-labelled). The assay can be described thus: Alexa647-fibrinogen binding to printed small molecules – biochemical, small-molecule microarray, 635/667 nm fluorescence, artefact control for SMM control-protein annotation, profiling panel (AID 1131).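 Note: z-score merges 667 nm fluorescence with per-spot signal-to-noise over triplicate slides.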 As to conditions: fibrinogen-A647 binding fluorescence, higher = more signal.
The target of assay [5] is Follistatin (Homo sapiens) (UniProt P19883). The assay can be described thus: FST protein binding to printed compounds – biochemical, small-molecule microarray, 635/667 nm fluorescence, primary screen (AID 1132). To be noted: 635 nm fluorescence, higher = more signal.
The target in assay [6] is Fibroblast growth factor 2 (Homo sapiens) (UniProt P09038). The assay can be described thus: basic fibroblast growth factor binding to printed compounds – biochemical, small-molecule microarray, 635/667 nm fluorescence, primary screen (AID 1133). To be noted: FGF2, fluorescence 635/667, higher = more signal.
The nature of assay [7]: JC-1 mitochondrial potential readout, lung cancer cells – cell-based, A549, JC-1 fluorescence, basal, 24 h, 100 nL, profiling panel (AID 1138).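 Note: A549 lung adenocarcinoma cells under basal conditions with no added stimulus; test concentration not given here.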 To be noted: higher = more signal.
Assay [8] has as its system Lefty1. The assay can be described thus: Lefty1 protein binding to printed compounds – biochemical, small-molecule microarray, 635/667 nm fluorescence, primary screen (AID 1139). As to conditions: fluorescence 635/667, higher = more signal.
In assay [9] the test system is wheat germ agglutinin (Triticum aestivum), Alexa647-labelled. The assay can be described thus: Alexa647-WGA lectin binding to printed small molecules – biochemical, small-molecule microarray, 635/667 nm fluorescence, artefact control for SMM control-protein annotation, profiling panel (AID 1140).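 Note: score merges 667 nm feature emission with signal to noise over triplicate slides.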 To be noted: WGA-A647 binding, 635 nm fluorescence, higher = more signal.

The target in assay [10] is Luciferin 4-monooxygenase (Photinus pyralis) (UniProt P08659). The assay can be described thus: inhibition of purified Photinus pyralis luciferase – biochemical, luminescence, purified enzyme, 2006 set, primary screen (AID 1141).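 Note: cell-free assay with purified firefly luciferase at 100 ng per well in PBS; test concentration not given here.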 To be noted: purified firefly luciferase, SteadyGlo luminescence, 30 min; higher = more signal, called active from +8 up or from −8 down.
In assay [11] the test system is Wnt5a (protein binding on small-molecule microarray). The assay can be described thus: small molecules binding Wnt5a protein – biophysical, small-molecule microarray, 635/667 nm fluorescence, primary screen (AID 1142).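 Note: fluorescence read at 667 nm with signal to noise per printed feature.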 To be noted: 635 nm fluorescence, higher = more signal.
Assay [12] is described as follows: ATP-based viability of Huh7 replicon cells – cell-based, CellTiter-Glo luminescence, basal, 48 h, cytotoxicity control for HCV replication inhibitor project, primary screen (AID 1143).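 Note: Huh7 hepatoma cells carrying a hepatitis C replication reporter with no stimulus; test concentration not given here.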 To be noted: higher = more signal, called active from +8 up or from −8 down. For orientation: In antiviral work, replicon cells carry a viral genome segment that copies itself.
The nature of assay [13]: Pseudomonas biofilm growth suppression – PAO1 strain, BacTiter-Glo luminescence, LB-PBS, primary screen (AID 1144). As to conditions: P. aeruginosa PAO1 biofilm, 12 h, higher = more signal.
Assay [14] in a line: basal CRE-LacZ reporter activity in PC12 – cell-based, unstimulated, primary screen (AID 1145). To be noted: no forskolin, luminescence, 4.5 h, higher = more signal, called active from +8 up or from −8 down.
Assay [15] can be described thus: forskolin-driven CRE-LacZ activity in PC12 – cell-based, CRE-LacZ reporter, forskolin-stimulated, primary screen (AID 1146).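 Note: PC12 cells with 6xCRE LacZ reporter stimulated by forskolin 10 µM; beta-galactosidase reporter signal reflecting CREB driven transcription.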 As to conditions: luminescence, 4.5 h, higher = more signal, called active from +8 up or from −8 down.
Assay [16] concerns the target Streptavidin (Streptomyces avidinii) (UniProt P22629). The assay can be described thus: compounds binding control protein streptavidin – biophysical, small-molecule microarray, 635/667 nm fluorescence, artefact control for SMM compound annotation, primary screen (AID 1147).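 Note: signal reflects streptavidin binding to arrayed compounds as a control protein.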 As to conditions: higher = more signal.
Assay [17] in a line: probe aInhba binding on compound microarray – biochemical, small-molecule microarray, 635/667 nm fluorescence, primary screen (AID 1148).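 Note: score merges 667nm spot fluorescence with signal-to-noise for antibody binding to printed compounds.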 To be noted: higher = more signal.
The target of assay [18] is Torsin-1A (Homo sapiens) (UniProt O14656). The assay can be described thus: TOR1A wild-type binding on microarray – cell lysate, small-molecule microarray, lysate, 635/667 nm, primary screen (AID 1149). As to conditions: COS7 hTOR1A-WT lysate, 635 nm fluorescence, higher = more signal.
For assay [19] the target is unchanged. The assay can be described thus: torsin A mutant lysate binding on microarrays – cell lysate, small-molecule microarray, COS7 lysate, 635/667 nm fluorescence, primary screen (AID 1150).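 Note: score pools 667 nm emission and signal to noise measuring lysate protein binding.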 To be noted: COS7 hTOR1A mutant lysate, 635 nm fluorescence, higher = more signal.
Assay [20] concerns Sonic hedgehog protein (Shh). The assay can be described thus: Sonic hedgehog microarray binding compounds – biochemical, small-molecule microarray, 635/667 nm fluorescence, primary screen (AID 1151).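 Note: Shh protein binding to compounds spotted on small-molecule microarray slides; score combines spot fluorescence intensity with signal-to-noise across triplicate slides.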 To be noted: 635 nm fluorescence, higher = more signal.

Experimental findings from PubChem BioAssay are described below.

SMILES strings stand for the structures. Activity calls are given as the source filed them. Unless noted, the rule behind the calls is not given here.

Chain of Fibroblast growth factor 2 (Homo sapiens) (P09038 whole entry, looked up): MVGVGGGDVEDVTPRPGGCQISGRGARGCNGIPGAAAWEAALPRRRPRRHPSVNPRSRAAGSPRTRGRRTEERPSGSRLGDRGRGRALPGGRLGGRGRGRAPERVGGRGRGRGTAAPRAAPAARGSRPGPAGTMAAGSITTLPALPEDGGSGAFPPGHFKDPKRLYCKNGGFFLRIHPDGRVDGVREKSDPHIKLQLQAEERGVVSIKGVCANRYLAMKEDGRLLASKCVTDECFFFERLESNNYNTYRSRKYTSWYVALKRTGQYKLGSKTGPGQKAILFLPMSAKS
Chain of Torsin-1A (Homo sapiens) (O14656 whole entry, looked up): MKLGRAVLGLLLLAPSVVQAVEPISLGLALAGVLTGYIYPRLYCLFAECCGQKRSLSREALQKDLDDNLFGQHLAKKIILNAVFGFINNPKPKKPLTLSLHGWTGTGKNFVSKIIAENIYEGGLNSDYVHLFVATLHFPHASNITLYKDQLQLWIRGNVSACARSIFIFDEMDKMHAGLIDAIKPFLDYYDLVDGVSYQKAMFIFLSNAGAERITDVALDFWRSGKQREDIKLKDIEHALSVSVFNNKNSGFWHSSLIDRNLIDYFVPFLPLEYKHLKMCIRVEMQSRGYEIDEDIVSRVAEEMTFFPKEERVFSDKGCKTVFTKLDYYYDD
Chain of Focal adhesion kinase 1 (Homo sapiens) (Q05397 whole entry, looked up): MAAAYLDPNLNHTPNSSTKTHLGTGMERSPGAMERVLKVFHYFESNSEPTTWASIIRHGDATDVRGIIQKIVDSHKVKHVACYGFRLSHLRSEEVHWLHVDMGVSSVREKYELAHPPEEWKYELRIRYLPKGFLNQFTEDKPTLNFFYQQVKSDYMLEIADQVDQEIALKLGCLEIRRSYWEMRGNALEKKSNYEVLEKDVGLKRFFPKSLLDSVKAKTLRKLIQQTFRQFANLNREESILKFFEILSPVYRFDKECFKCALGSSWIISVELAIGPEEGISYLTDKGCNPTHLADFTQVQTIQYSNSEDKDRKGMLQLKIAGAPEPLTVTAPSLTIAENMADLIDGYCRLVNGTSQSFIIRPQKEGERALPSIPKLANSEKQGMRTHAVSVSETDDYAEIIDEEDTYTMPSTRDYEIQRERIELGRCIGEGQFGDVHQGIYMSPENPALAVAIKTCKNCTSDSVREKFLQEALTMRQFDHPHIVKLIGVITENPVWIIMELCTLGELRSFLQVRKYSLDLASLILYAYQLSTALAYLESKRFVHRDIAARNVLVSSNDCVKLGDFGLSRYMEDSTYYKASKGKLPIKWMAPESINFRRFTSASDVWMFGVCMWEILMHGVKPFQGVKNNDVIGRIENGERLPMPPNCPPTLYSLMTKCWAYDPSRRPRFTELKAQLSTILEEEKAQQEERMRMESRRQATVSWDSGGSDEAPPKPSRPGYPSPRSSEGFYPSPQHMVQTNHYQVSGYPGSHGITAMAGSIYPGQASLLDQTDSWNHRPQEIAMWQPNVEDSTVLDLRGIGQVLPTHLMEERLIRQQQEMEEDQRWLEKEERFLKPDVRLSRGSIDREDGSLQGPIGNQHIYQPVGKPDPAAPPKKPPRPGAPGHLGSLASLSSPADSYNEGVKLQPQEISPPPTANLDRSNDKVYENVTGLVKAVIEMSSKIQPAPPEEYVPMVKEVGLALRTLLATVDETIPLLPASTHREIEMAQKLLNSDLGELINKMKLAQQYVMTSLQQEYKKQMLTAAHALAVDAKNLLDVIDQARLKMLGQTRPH
Chain of Luciferin 4-monooxygenase (Photinus pyralis) (P08659 whole entry, looked up): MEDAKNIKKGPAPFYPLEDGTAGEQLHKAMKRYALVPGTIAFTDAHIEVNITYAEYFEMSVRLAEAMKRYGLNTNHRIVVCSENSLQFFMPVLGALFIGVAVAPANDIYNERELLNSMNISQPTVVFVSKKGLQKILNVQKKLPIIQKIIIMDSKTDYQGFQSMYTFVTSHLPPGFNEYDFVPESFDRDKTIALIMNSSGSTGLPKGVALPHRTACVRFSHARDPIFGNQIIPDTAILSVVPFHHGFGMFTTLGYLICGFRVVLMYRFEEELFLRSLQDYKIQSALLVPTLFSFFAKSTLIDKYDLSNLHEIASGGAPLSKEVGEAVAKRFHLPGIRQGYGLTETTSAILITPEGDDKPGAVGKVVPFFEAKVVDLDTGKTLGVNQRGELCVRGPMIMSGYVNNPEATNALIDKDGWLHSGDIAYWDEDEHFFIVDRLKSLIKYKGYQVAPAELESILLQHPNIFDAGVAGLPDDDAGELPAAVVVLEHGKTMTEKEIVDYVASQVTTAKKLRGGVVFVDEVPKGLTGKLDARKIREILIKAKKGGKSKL
Chain of Follistatin (Homo sapiens) (P19883 whole entry, looked up): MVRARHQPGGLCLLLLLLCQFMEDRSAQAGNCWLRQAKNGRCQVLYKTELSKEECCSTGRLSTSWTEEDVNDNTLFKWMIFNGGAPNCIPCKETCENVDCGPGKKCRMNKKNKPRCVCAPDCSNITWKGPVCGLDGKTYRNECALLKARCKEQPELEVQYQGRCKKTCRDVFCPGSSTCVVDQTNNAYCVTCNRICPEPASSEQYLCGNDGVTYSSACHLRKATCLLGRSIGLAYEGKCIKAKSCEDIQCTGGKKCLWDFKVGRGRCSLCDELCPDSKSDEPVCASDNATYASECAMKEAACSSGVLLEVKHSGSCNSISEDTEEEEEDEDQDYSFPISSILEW
Chain of Streptavidin (Streptomyces avidinii) (P22629 whole entry, looked up): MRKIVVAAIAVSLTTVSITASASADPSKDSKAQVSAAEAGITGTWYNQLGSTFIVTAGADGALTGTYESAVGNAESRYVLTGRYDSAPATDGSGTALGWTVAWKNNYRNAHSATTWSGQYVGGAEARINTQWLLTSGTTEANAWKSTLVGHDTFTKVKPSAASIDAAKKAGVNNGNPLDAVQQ

Take `Cc1ccc(S[C@]2(C(=O)NCCCN(C)C)CC(=O)N(C3CCCCC3)[C@@H]2c2ccc(CO)cc2)cc1`: the composite z-score in assay [1] is -0.693; in assay [2] it was -0.612; in assay [3], 0.116; in [4], -1.43; in [5], -0.24; in assay [6], -0.852. Also, the composite z-score in assay [8] is -0.562; in assay [9], 0.165; in assay [11], -0.178; in assay [16], -0.677; in [17] it was -0.0375; in assay [18] it was -1.74. In addition, the composite z-score in assay [19] is -1.11; in [20], -0.728. Further, the z-score in assay [7] is 1.28; in assay [10] it was 0.437 (inactive); in assay [12] it was -1.19 (inactive); in assay [13], -0.903 (inactive); in assay [14], 0.0279 (inactive); in assay [15], 1.46 (inactive).
For `CCCNC(=O)[C@@H]1c2ccccc2C(=O)N(C(C)C)[C@H]1c1ccc(CO)cc1`, the composite z-score in [1] was 3; in assay [2], -0.645; in assay [3], -0.19; in assay [4] it was -0.29; in assay [5], -0.577; in assay [6], -0.517. Moreover, the composite z-score was -0.371 in [8]; -0.03 in [9]; -0.122 in assay [11]; -0.0547 in [16]; 0.0658 in assay [17]; -0.215 in [18]. Besides, the composite z-score in [19] is 0.0984; in assay [20], -0.121. The z-score in assay [7] is 1.39; in assay [10], 0.407 (inactive); in [12], -0.0095 (inactive); in assay [13], -0.521 (inactive); in assay [14], -0.412 (inactive); in assay [15], 0.211 (inactive).
Take `COc1cc2c(cc1O)C(C)N(Cc1ccc([N+](=O)[O-])o1)CC2` (stereo not given): the composite z-score in assay [1] was determined as 1.63; in assay [2], 1.1; in assay [3], 0.243; in assay [4], 0.824; in assay [5], 0.542; in assay [6], 0.18. The composite z-score in assay [8] was 0.18; in assay [9], 0.918; in [11], 0.322; in [16], 0.97; in assay [17], 0.303; in assay [18] it was 0.682. The composite z-score is 0.897 in assay [19] and 0.0196 in assay [20]. Besides, the z-score in assay [7] was 0.275; in assay [10] it was -0.0107 (inactive); in assay [12] it was 0.143 (inactive); in [13], -0.158 (inactive); in [14], -0.258 (inactive); in assay [15], 1.6 (inactive).
Consider `CCOc1cc(C(O)C2C=CC3C(=O)N(C)C(=O)C3N2Nc2ccccc2)ccc1O` (stereo not given), for which the composite z-score in [1] was 1.08; in [2], 0.881; in [3] it was 0.327; in assay [4], 0.651; in assay [5], 0.0506; in assay [6] it was -0.153. Further, the composite z-score was -0.0696 in assay [8]; 0.974 in assay [9]; 0.297 in [11]; 0.702 in [16]; -0.0297 in assay [17]; 0.526 in assay [18]. Also, the composite z-score in assay [19] was 0.467; in assay [20], -0.485. The z-score was -0.203 in assay [7]; -1.2 (inactive) in [10]; 0.559 (inactive) in assay [12]; -0.947 (inactive) in assay [13]; 0.626 (inactive) in assay [14]; -0.276 (inactive) in [15].
Turning to `O=C1OCC=C[C@H]2OC34C=CCN(c5ccc(Cl)cc5)C(=O)[C@H]3N(CCO)C(=O)[C@@H]4[C@@H]12` (stereo not given in full), the composite z-score in assay [1] is 0.745; in assay [2] it was -0.658; in assay [3], -0.588; in [4], -1.36; in assay [5], -1.12; in [6], -1.06. Also, the composite z-score in [8] was -0.78; in [9], -0.729; in [11], -0.649; in [16] it was -1.02; in assay [17], -0.26; in [18], -0.846. The composite z-score was -1.84 in assay [19] and -0.889 in assay [20]. The z-score in [7] was 0.805; in [10] it was -0.386 (inactive); in [12] it was 0.168 (inactive); in assay [13], 3.17 (inactive); in assay [14], 0.601 (inactive); in assay [15], -0.663 (inactive).
